Results published in publication PMC5540273 (PLoS ONE, 2017).

Tested on: PIK3CB
Settings: concentration: 1 μM,replicates: in singlicate; n = 1
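Also: KINOMEscan kinase panel screen.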

Structure (SMILES) | %Inh [%]
O=C(Nc1ccc(Oc2ccc3nc(NC(=O)C4CC4)cn3n2)c(F)c1)c1cccn(-c2ccccc2)c1=O | 0
C[C@@H]1CNc2c(sc3ccc4nc(-c5ccc(O)cc5)ccc4c23)C(=O)N1 | 34
C[C@@H]1CNc2c(sc3ccc4nc(-c5ccncc5)ccc4c23)C(=O)N1 | 0
Cn1cc(-c2cccc3c(N)c(C(N)=O)nnc23)cn1 | 0
C[C@@H](Oc1cc(-n2cnc3cc(-c4cnn(C)c4)ccc32)sc1C(N)=O)c1ccccc1Cl [GSK580432] | 0
COC(=O)c1cccc(NC(=O)NC2CCN(c3ccnc(Nc4cc(OC)c(OC)c(OC)c4)n3)C2)c1 (stereo not shown) [GSK1379767] | 9
CN1CCN(CCCNc2nccc(-c3c(-c4ccc(F)cc4)nn4cc(C(N)=O)ccc34)n2)CC1 [GW622475] | 0
NC(=O)c1ccc(-c2cc3ncnc(SCC(=O)O)c3s2)cc1 | 15
C[C@@H](Oc1cc(-n2cnc3ccc(-c4ccncc4)cc32)sc1C(N)=O)c1ccccc1Cl [GSK483724] | 68
CCNCC(Cc1ccccc1)NC(=O)c1cc(Br)c(-c2ccnc3[nH]ccc23)s1.Cl.Cl (stereo not shown) [GSK1383280] | 0
